GAA glycogen mod: alters human alpha-glucosidase cleavage of glycogen; P10253; recombinant GAA, glycogen substrate, Amplex Red glucose oxidase fluorescence; Potency, µM (titrated, usually from 76.4 µM), for the others: at the top dose activity change, negative = inhibition, most hits filed as inhibitors; 300,000 compounds, 0.38% hits; AID 2100;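 further: 0% = full enzyme reaction and -100% = no-enzyme basal signal; the screen sought inhibitors and activators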
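Recombinant enzyme (4 nM final) with compounds titrated up to 77 uM and bovine liver glycogen (30 ug) in citrate pH 5.0, 0.01% Tween-20, 37 C 40 min. Released glucose detected by Amplex Red/glucose oxidase (Ex 573/Em 610); AC50 from Hill fits.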
GAA inhib: inhibitors of human lysosomal alpha-glucosidase | P10253 | purified human GAA, 4-MU-alpha-glucoside fluorescence | Potency, µM (titrated, usually from 76.9 µM), for the others: at the top dose activity change, negative = inhibition, most hits filed as inhibitors | 200,000 compounds, 0.005% hits | AID 1466;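 further: plate controls were uninhibited enzyme wells for no effect and no-enzyme background for full effect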
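Activity normalized between no-enzyme (basal) and enzyme-only wells. Conditions: 4 nM human enzyme, 400 uM fluorogenic substrate, citrate/phosphate pH 5.0 with Tween-20, 20 min room temperature, compounds up to 77 uM.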
PKM2 act: PKM2 (human) enzyme activation; AID 1631; purified PKM2, Kinase-Glo ATP luminescence, activation; response scale: 0% is enzyme alone, no compound; P14618; 260,000 compounds, 0.34% hits; Potency, µM (highest dose often 57.5 µM), without a hit: at the highest dose activation, most hits filed as activators; further: nearly all actives have a fitted effect of over 55% in size
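hPK-M2, >95% pure; 0.1 mM ADP / 0.5 mM PEP final; imidazole pH7.2 buffer w/ 7 mM MgCl2, 50 mM KCl; 1 h RT; Kinase-Glo lum. Intermediate enzyme activity for dual inhibitor/activator qHTS.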
GAA spleen mod: lysosomal alpha-glucosidase (human) modulation; human spleen homogenate, 4-MU-alpha-glucoside fluorescence; Potency, µM (highest dose often 79.9 µM), inactives show at the top dose activity change, negative = inhibition, usual class: inhibitors; 240,000 compounds, 0.006% hits; AID 2112;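 further: 0% = enzyme with vehicle and -100% = no enzyme basal signal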
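Human spleen homogenate (1 ug) with 4-methylumbelliferyl-alpha-D-glucopyranoside (1 mM final) in 50 mM citrate/phosphate pH 5.0, 0.01% Tween-20; 40 min at 37 C. Stopped at pH 10; 4-MU fluorescence Ex 365/Em 440 nm; AC50 by Hill fit.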
GALK inhibitor: inhibitors of human galactokinase; P51570; Purified GALK, Kinase-Glo residual ATP luminescence; Potency, µM (series often up to 57.5 µM), for inactives: at the highest dose activity change, negative = inhibition, hits mostly inhibitors; 270,000 compounds, 0.007% hits; AID 1868
Target sequence (P51570 whole entry, looked up): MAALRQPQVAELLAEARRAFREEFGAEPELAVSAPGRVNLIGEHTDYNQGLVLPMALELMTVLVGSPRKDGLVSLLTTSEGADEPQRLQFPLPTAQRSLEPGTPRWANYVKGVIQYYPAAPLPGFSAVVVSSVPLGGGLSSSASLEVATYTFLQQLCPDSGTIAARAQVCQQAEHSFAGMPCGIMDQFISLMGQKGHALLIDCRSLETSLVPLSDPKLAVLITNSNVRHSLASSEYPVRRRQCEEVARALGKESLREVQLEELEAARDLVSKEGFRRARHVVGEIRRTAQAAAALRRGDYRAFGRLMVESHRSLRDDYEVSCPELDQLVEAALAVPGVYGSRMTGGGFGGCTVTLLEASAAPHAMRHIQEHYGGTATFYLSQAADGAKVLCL
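GALK at 5 nM final was combined with compound, 35 uM ATP and 100 uM galactose in HEPES pH8.0 with MgCl2 and DTT. The reaction ran one hour at room temperature before luminescent ATP detection.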
* marks the source's active call; other numbers are inactive results; [ ] = remark or other dose. A selection: hits, their analogues and other compounds. The true share with any hit is near 0.63%. The call rests on the fitted dose curve; in most records, active means well fitted curve in the direction sought with a large enough effect; inconclusive means small, poorly fitted or top-dose-only effect, or another doubt; inactive means no such curve, though single readings can be large; an effect the other way counts as inactive or inconclusive. Unless noted, on the % scale 0 is the no-effect control and ±100 the full control effect; potency means the concentration at half of the fitted maximal effect.

Screening COc1ccc(-n2c(-c3ccccc3F)nc3c(cnn3-c3ccc(C)cc3)c2=O)cc1 returned GAA glycogen mod -12%[76.3 µM].
Screening COc1ccc(C2c3c(ncn(CCCO)c3=N)Oc3ccc4ccccc4c32)cc1OC (centres undefined) returned GAA glycogen mod -2%, PKM2 act -4%, GAA spleen mod 18% and GALK inhibitor 4%.
For CSc1cccc(NS(=O)(=O)c2ccc3c(c2)oc(=O)n3C)c1 the results were GAA glycogen mod -4%, GAA inhib -5%, PKM2 act 7.9µM*, GAA spleen mod 3% and GALK inhibitor 2%.
`Cc1c(N/C=C/C(=O)C(F)(F)F)c(=O)n(-c2ccccc2)n1C` gave GAA glycogen mod inconclusive, GAA inhib 0%, PKM2 act -5%, GAA spleen mod -6% and GALK inhibitor 5%.
Screening O=C(CN1CCOCC1)Nc1ncc(Cc2ccccc2Cl)s1 returned GAA glycogen mod 9%, GAA inhib inconclusive, PKM2 act -24%, GAA spleen mod -5% and GALK inhibitor 3%.
For CC(C)C(c1nnnn1Cc1ccc(F)cc1)N1CCN(c2ccc(O)cc2)CC1 (centres undefined) the results were GAA glycogen mod 7µM*, GAA inhib 14%, PKM2 act -10%, GAA spleen mod 7% and GALK inhibitor 2%.
c1cncc(-c2nn3c(Cn4cnc5ccccc54)nnc3s2)c1 was read as GAA glycogen mod 5%, GAA inhib -3%, PKM2 act inconclusive, GAA spleen mod 5% and GALK inhibitor 4%.
Cc1ccccc1-n1nc(CO)c(C(=O)NCC(c2ccccc2)c2ccccc2)n1 was read as GAA glycogen mod 6%[76.3 µM].
For CC(=O)N1CCc2c(sc3c2c(=O)n(-c2ccccc2)c(=O)n3Cc2cccc(C(F)(F)F)c2)C1 the results were GAA glycogen mod -9%[76.3 µM].
For CC(C)N=c1scc(-c2ccco2)n1/N=C/c1ccc(O)c(O)c1 the results were GAA glycogen mod 7.1µM*, GAA inhib -13%, PKM2 act 23%, GAA spleen mod -2% and GALK inhibitor -6%.
For O=C(CCc1ccc(O)cc1)NNC(=S)NCCc1ccccc1 the results were GAA glycogen mod inconclusive, GAA inhib 2%, PKM2 act 0% and GAA spleen mod -11%.
For N#CC1=C(N)Oc2cc(O)ccc2C1c1ccncc1 (centres undefined) the results were GAA glycogen mod 9%, GAA inhib 6%, PKM2 act 20µM*, GAA spleen mod -9% and GALK inhibitor 0%.
Screening COc1cc(C(=S)N2CCN(c3ccccc3Cl)CC2)cc(O)c1O returned GAA glycogen mod inconclusive, GAA inhib 2%, PKM2 act 3.5µM*, GAA spleen mod -13% and GALK inhibitor 1%.
For O=C(CNS(=O)(=O)c1cccs1)N1CCN(c2ccccc2F)CC1 the results were GAA glycogen mod inconclusive, PKM2 act 11% and GALK inhibitor -1%.
`COc1ccc(C2c3c(ncn(CCN4CCOCC4)c3=N)Oc3ccc4ccccc4c32)cc1OC` (centres undefined) gave GAA glycogen mod -8%, GAA inhib -6%, PKM2 act 20µM*, GAA spleen mod 2% and GALK inhibitor 0%.
Clc1cccc(CSc2nnc(C3CCNCC3)o2)c1 was read as GAA glycogen mod -7%[76.3 µM].
CCCCOc1ccc(C2=NC(c3ccncc3)=Nc3ccc(OCC)cc3N2)cc1 was read as GAA glycogen mod -15%[76.3 µM].
Cc1ccc2nc(-c3ccccc3O)c(Nc3ccc4c(c3)OCCO4)n2c1 was read as GAA glycogen mod 3%, GAA inhib -7%, PKM2 act 1% and GAA spleen mod -4%.
For O=C(CN1CC(=O)Oc2ccccc21)OCC(=O)c1cccc(Br)c1 the results were GAA glycogen mod 8.8µM*, GAA inhib 5%, PKM2 act 1%, GAA spleen mod -3% and GALK inhibitor -2%.
For COc1cccc(-c2csc3nc[nH]c(=O)c23)c1 the results were GAA glycogen mod -5%, GAA inhib -5%, PKM2 act 28µM*, GAA spleen mod 2% and GALK inhibitor 0%.
`CO[C@H]1C=CO[C@@]2(C)Oc3c(C)c(O)c4c(O)c(c5c(nc6cc(C)ccn65)c4c3C2=O)NC(=O)C(C)=CC=C[C@H](C)[C@H](O)[C@@H](C)[C@@H](O)[C@@H](C)[C@H](OC(C)=O)[C@@H]1C` gave GAA glycogen mod 20µM*, GAA inhib 4%[15.4 µM], PKM2 act -5%, GAA spleen mod -2% and GALK inhibitor 0%.
COc1ccc(-c2cn3c(n2)sc2cc(C(=O)NC4CCCc5ccccc54)ccc23)cc1 (centres undefined) was read as GAA glycogen mod -2%[76.3 µM].
Screening COc1cc(/C=C2/NC(=O)N(Cc3ccccc3F)C2=O)ccc1O returned GAA glycogen mod 22µM*, GAA inhib -6%, PKM2 act 5%, GAA spleen mod 0% and GALK inhibitor -1%.
For CC(C)c1nc(SCC(=O)Nc2ccc([N+](=O)[O-])cc2Br)n[nH]1 the results were GAA glycogen mod 4%, GAA inhib -5%, PKM2 act inconclusive, GAA spleen mod 2% and GALK inhibitor 5%.
For O=[N+]([O-])c1cc(-c2nnc(Nc3ccc(O)cc3)c3ccccc23)ccc1N1CCOCC1 the results were GAA glycogen mod 16µM*, GAA inhib -4%, PKM2 act 17%, GAA spleen mod -1% and GALK inhibitor 1%.
For Cc1cc(=O)oc2c(N)c(O)ccc12 the results were GAA glycogen mod 10µM*, GAA inhib -1%, PKM2 act -8%, GAA spleen mod 6% and GALK inhibitor 4%.
For COc1ccccc1N(O)C1CC(=O)N(c2ccc(Br)cc2)C1=O (centres undefined) the results were GAA glycogen mod 8.9µM*, GAA inhib -1%, PKM2 act 14%, GAA spleen mod 0% and GALK inhibitor -1%.
Cc1cc(C2=CC(C)(c3cc(C)oc3C)Nc3nc(C(F)(F)F)nn32)c(C)o1 (centres undefined) was read as GAA glycogen mod -22%, GAA inhib -7%, PKM2 act 22µM*, GAA spleen mod 1% and GALK inhibitor 2%.
`O=C(OCCOc1cccc(Cl)c1)c1ccc2ncsc2c1` gave GAA glycogen mod -11%, PKM2 act 16µM* and GALK inhibitor -3%.
O=C(O)CC/C(=N/Nc1ncc(C(F)(F)F)cc1Cl)C(=O)O was read as GAA glycogen mod 18µM*, GAA inhib -3%, PKM2 act -27%, GAA spleen mod -2% and GALK inhibitor -2%.
CC(C)(C)C(=O)Nc1sc(-c2ccccc2)cc1C(=O)O was read as GAA glycogen mod 5%, PKM2 act -4%, GAA spleen mod -2% and GALK inhibitor 3%.
For Cc1cccc(NC(=O)CSc2nc3ccc(NC(=O)c4ccco4)cc3s2)c1 the results were GAA glycogen mod 12%[76.3 µM].
`CCc1ccc(-n2nc(CO)c(C(=O)NCCCCc3ccccc3)n2)cc1` gave GAA glycogen mod 14%[76.3 µM].
For COc1ccc(NS(=O)(=O)c2ccc(NS(=O)(=O)c3cccs3)cc2)cc1 the results were GAA glycogen mod -15%, PKM2 act -12% and GALK inhibitor -3%.
For CCOC(=O)c1c(C)c(C(=O)NCc2ccc3c(c2)OCO3)c(C)n1CC the results were GAA glycogen mod -15%, GAA inhib 2%, PKM2 act -17% and GAA spleen mod -2%.
